Test [1] in a line: Nuclear factor erythroid 2-related factor 2/antioxidant responsive element (Nrf2/ARE) small molecule agonists: qHTS cell viability counter screen in human keratinocytes (AID 1919968; active = well fitted curve in the direction sought with a large enough effect in the repeat runs; an effect the other way counts as inactive or inconclusive; note: nearly all actives have a fitted effect of over 55% in size; note: potency is the fitted concentration of half-maximal effect). The gist of the method: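 HaCaT ARE reporter line, 1,500 cells/well; 5 h settle, 37 C/5% CO2; cpd in DMSO pinned; 23 h exposure; CellTiter-Fluor, 1 h; fluorescence.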
Test [2] is described as follows: Nuclear factor erythroid 2-related factor 2/antioxidant responsive element (Nrf2/ARE) small molecule agonists: luciferase reporter gene qHTS assay in human keratinocytes (AID 1919969). Note: nearly all actives have a fitted effect of over 35% in size.
Test [3] deals with Gonadotropin-releasing hormone receptor (Homo sapiens) (UniProt P30968). In words: Human gonadotropin-releasing hormone receptor (GnRHR) small molecule agonists, calcium flux assay in GnRHR-HEK293 cells (AID 1920063). Note: nearly all actives have a fitted effect of over 35% in size. The method in brief: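 GnRHR-HEK293, 1500 cells/well, 18 h 37 C/5% CO2; Ca dye 1 h 37 C; cpd pinned (DMSO), agonist mode; kinetic FL 480/540, 3 min, 1 s reads; 15 conc, n=3.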
Gonadotropin-releasing hormone receptor (Homo sapiens), sequence (P30968 whole entry, looked up): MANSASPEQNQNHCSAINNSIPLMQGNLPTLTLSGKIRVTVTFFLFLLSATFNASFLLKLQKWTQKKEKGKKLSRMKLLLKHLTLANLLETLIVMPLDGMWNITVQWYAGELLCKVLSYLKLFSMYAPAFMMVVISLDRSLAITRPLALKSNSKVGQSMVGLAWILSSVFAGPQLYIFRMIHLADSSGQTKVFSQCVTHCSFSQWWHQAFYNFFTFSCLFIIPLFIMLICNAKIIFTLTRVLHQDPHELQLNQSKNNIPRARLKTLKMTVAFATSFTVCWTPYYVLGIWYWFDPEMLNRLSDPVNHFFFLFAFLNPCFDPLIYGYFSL

For test [4], the target named is KiSS-1 receptor (Homo sapiens) (UniProt Q969F8). Nature of the test: Human kisspeptin (KISS1R) small molecule agonists, calcium flux assay in KISS1R-HEK293 cells (AID 1920064; active = well fitted curve in the direction sought with a large enough effect in the repeat runs; an effect the other way counts as inactive or inconclusive). The gist of the method: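 Stable human KISS1R HEK293 line; 18 h plating, 37 C/5% CO2; calcium dye 1 h 37 C; compound pin transfer; kinetic fluorescence Ex/Em 480/540, 3 min.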
KiSS-1 receptor (Homo sapiens), sequence (Q969F8 whole entry, looked up): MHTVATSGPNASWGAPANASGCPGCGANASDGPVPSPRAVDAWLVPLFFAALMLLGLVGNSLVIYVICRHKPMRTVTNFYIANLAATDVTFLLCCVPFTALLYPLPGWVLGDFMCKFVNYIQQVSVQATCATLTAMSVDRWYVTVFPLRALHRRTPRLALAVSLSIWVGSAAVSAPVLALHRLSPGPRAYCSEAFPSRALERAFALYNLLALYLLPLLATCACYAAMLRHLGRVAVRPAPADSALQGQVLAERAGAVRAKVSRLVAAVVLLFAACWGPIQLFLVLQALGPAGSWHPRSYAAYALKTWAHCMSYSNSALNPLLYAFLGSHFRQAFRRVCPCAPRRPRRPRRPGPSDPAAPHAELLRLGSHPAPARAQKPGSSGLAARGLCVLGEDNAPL
On the technique in general: A change in cytosolic calcium serves as a functional read-out for many receptors and channels.

A short description of test [5]: G protein-coupled receptor (GPCR) small molecule agonists, calcium flux assay: HEK293 wild type cell line counter screen (AID 1920065). The gist of the method: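 Kinetic fluorescence at Ex/Em 480/540, recorded every second over 3 min, served as the read-out after compound addition. Each compound was tested at 15 concentrations in triplicate on cells pre-loaded with calcium dye for 1 h.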

Test [6] can be described thus: p53 small molecule agonists, cell-based qHTS assay with rat liver microsomes (AID 1963578). The method in brief:
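Metabolic activation is supplied by rat liver microsomes with NADPH (each 0.5 mg/mL final). p53RE-bla cells incubate with compound 16 h at 37 C; reporter activity is measured by LiveBLAzer fluorescence.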

A short description of test [7]: p53 small molecule agonists, cell-based qHTS assay with human liver microsomes: qHTS cell viability counter screen (AID 1963579). Note: nearly all actives have a fitted effect of over 45% in size. The method in brief: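 After the 460/530 nm beta-lactamase read, CellTiter-Glo was added to the same wells and luminescence measured after 30 min at room temperature, giving viability of p53RE-bla cells treated 16 h with compounds plus microsomes and NADPH.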

The nature of test [8]: p53 small molecule agonists, cell-based qHTS assay with rat liver microsomes: qHTS cell viability counter screen (AID 1963580). Note: nearly all actives have a fitted effect of over 45% in size. The gist of the method: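 HCT-116 p53RE-bla, 4,000 cells/well, 5 h pre-incubation; cpd + rat liver microsomes 0.5 mg/mL + NADPH 0.5 mg/mL (final); 16 h, 37 C; CellTiter-Glo, 30 min RT; luminescence.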
In general terms: Quantitative high-throughput screening tests each substance at several concentrations.

Test [9] is described as follows: p53 small molecule agonists, cell-based qHTS assay (AID 1963582; active = well fitted activation curve with a large enough effect in the signal ratio in the repeat runs, not every such curve was filed as active; the % refers to the signal ratio). The method in brief:
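Reporter line: p53RE-bla. Pre-incubation 5 h, 37 C, 5% CO2; compound (DMSO, pin tool) 16 h, 37 C; B/G FRET substrate 2 h RT; fluorescence intensity read.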

Test [10] addresses 5-hydroxytryptamine receptor 2A (Homo sapiens) (UniProt P28223). In words: 5-hydroxytryptamine receptor 2A (HTR2A) small molecule antagonists, cell-based qHTS assay (AID 1963586). Note: nearly all actives have a fitted effect of over 45% in size. The gist of the method: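 Antagonist-mode intracellular calcium assay: DOI (4 nM) added after 5 min compound pre-incubation at room temperature to dye-loaded HTR2A-CHO cells. Fluorescence followed for 3 min, sampled every second.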

Test [11] has the same target. Nature of the test: 5-hydroxytryptamine receptor 2A (HTR2A) small molecule agonists, cell-based qHTS assay (AID 1963587). Note: nearly all actives have a fitted effect of over 30% in size. The method in brief: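 Kinetic calcium-flux fluorescence (2 min, 1 sec intervals) after compound addition in agonist mode. HTR2A-CHO cells were cultured 18 h, then dye-loaded 1 h at 37 C.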
The target of test [12] is Muscarinic acetylcholine receptor M1 (Homo sapiens) (UniProt P11229). Nature of the test: Cholinergic receptor muscarinic 1 (CHRM1) small molecule antagonists, cell-based qHTS assay (AID 1963588). Note: nearly all actives have a fitted effect of over 40% in size. The method in brief: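 CHRM1-CHO calcium-flux assay, antagonist mode. Cells were seeded 18 h, dye-loaded 1 h at 37 C and given compound for 5 min at RT, then acetylcholine was added at 50nM. FDSS fluorescence was read 3 min; 15 concentrations, three runs.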
Muscarinic acetylcholine receptor M1 (Homo sapiens), sequence (P11229 whole entry, looked up): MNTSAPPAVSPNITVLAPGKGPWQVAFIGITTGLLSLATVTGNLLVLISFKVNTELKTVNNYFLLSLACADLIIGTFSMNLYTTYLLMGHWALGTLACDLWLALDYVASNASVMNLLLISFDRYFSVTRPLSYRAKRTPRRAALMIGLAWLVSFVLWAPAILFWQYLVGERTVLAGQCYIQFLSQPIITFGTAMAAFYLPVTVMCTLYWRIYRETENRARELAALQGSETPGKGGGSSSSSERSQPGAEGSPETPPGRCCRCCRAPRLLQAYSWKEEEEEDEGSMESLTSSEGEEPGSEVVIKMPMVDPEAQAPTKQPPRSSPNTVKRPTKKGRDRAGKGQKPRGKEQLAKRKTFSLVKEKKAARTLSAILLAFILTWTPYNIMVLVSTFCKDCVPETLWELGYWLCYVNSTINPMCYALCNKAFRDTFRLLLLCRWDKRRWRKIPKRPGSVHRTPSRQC

The target is the same in test [13]. Nature of the test: Cholinergic receptor muscarinic 1 (CHRM1) small molecule agonists, cell-based qHTS assay (AID 1963589). Note: nearly all actives have a fitted effect of over 35% in size. The method in brief:
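Human M1 in stable CHO line; 18 h plating, 1 h dye load 37 C; cpd added (agonist mode); Ca2+ fluorescence kinetic read, 1 s intervals; 15 conc, 3 runs.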

Test [14] in a line: cAMP Responsive Elements (CRE) small molecule agonists, cell-based qHTS assay (AID 1963590). The method in brief: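 HEK 293T CRE-bla, 2,000 cells/well, 18 h preincubation 37 C/5% CO2; cpds (DMSO) pinned, 3 h; LiveBLAzer B/G FRET substrate, 2 h RT.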
Test [15] addresses Beta-2 adrenergic receptor (Homo sapiens) (UniProt P07550). Nature of the test: Adrenergic beta2 receptor (ADRB2) small molecule antagonists, cell-based qHTS assay (AID 1963592). Note: series mostly up to about 92 µM; nearly all actives have a fitted effect of over 50% in size. The method in brief:
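Cells (CHO, stable ADRB2 overexpression) incubated 18-20hr at 37C; compounds added from DMSO; agonist mix (1nM isoproterenol, 100uM IBMX, 25uM Ro-20-1724) added; 0.5hr RT; d2-cAMP and anti-cAMP-cryptate added; 1hr RT; 665/615 nm read.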

The target of test [16] is D(2) dopamine receptor (Homo sapiens) (UniProt P14416). Nature of the test: Dopamine D2 receptor (DRD2) small molecule agonists, cell-based qHTS assay (AID 1963594). Note: nearly all actives have a fitted effect of over 35% in size. The method in brief: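 cAMP accumulation in DRD2-HEK293 cells measured by HTRF after 1 h detection; compounds added 10 min before NKH477 (200nM […]) forskolin-analogue stimulation, 30 min at room temperature, with Ro20-1724 present at 0.1 mM final.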
D(2) dopamine receptor (Homo sapiens), sequence (P14416 whole entry, looked up): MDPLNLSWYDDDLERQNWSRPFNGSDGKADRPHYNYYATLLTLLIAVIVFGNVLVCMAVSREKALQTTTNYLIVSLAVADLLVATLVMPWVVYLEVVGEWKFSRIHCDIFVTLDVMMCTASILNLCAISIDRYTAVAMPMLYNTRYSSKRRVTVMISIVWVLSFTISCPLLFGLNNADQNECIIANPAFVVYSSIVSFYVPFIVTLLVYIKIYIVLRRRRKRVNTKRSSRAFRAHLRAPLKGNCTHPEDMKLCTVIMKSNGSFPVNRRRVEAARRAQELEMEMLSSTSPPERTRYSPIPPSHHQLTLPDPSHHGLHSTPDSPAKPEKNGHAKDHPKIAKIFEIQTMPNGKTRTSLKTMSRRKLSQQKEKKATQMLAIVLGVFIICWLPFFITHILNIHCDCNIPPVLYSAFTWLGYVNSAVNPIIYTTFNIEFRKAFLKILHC

The target is the same in test [17]. Nature of the test: Dopamine D2 receptor (DRD2) small molecule antagonists, cell-based qHTS assay (AID 1963595; active = well fitted inhibition curve with a large enough effect in the signal ratio in the repeat runs, with a control signal flat; the % refers to the signal ratio). The gist of the method: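 DRD2-HEK293; 0.1 mM Ro20-1724; cpd 10 min RT; NKH477 200 nM + quinpirole 12 nM, 30 min RT; HTRF cAMP (cAMP-d2/anti-cAMP cryptate), 665/620 nm ratio after 1 h.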
Test [18] in a line: p53 small molecule agonists, cell-based qHTS assay: qHTS cell viability counter screen (AID 1963581). Note: nearly all actives have a fitted effect of over 45% in size. The gist of the method:
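HCT-116 p53RE-bla cells, 4,000/well, plated 5 h before compound pin transfer; 16 h at 37 C; bla substrate 2 h RT; then CellTiter-Glo, 30 min RT, luminescence.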

Test [19] in a line: cAMP Responsive Elements (CRE) small molecule antagonists, cell-based qHTS assay (AID 1963591; active = well fitted inhibition curve with a large enough effect in the signal ratio in the repeat runs, not every such curve was filed as active; the % refers to the signal ratio). The method in brief:
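Beta-lactamase reporter read by FRET substrate (LiveBLAzer B/G) after 2 h at room temperature. CRE-bla HEK293T cells had received compound plus 0.25 uM (final) NKH477 for 3 h at 37 °C.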

The target of test [20] is Beta-2 adrenergic receptor (Homo sapiens) (UniProt P07550). In words: Adrenergic beta2 receptor (ADRB2) small molecule agonists, cell-based qHTS assay (AID 1963593).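 Note: CHO cells stably overexpressing human ADRB2.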 The method in brief: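 CHO cells stably over-expressing ADRB2 were plated overnight at 37C, then dosed with compounds plus a stimulation mix containing 100uM IBMX and 25uM Ro-20-1724 for 0.5hr at room temperature. cAMP was measured by HTRF competition, 1hr.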
Beta-2 adrenergic receptor (Homo sapiens), sequence (P07550 whole entry, looked up): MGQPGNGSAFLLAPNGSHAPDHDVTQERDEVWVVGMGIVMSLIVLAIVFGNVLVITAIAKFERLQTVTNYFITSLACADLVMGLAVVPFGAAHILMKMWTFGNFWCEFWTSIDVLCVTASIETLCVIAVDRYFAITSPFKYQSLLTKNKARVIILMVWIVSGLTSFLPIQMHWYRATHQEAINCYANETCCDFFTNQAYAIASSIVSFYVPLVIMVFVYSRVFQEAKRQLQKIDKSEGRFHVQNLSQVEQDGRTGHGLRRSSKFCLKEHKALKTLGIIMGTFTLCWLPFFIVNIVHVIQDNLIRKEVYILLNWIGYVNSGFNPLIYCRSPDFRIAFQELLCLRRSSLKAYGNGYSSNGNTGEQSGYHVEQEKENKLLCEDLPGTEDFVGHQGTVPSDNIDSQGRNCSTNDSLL

Inconclusive results are not listed. Activity calls are given as the source filed them. Unless noted, calls come from the whole dose curve.

5-hydroxytryptamine receptor 2A (Homo sapiens), sequence (P28223 whole entry, looked up): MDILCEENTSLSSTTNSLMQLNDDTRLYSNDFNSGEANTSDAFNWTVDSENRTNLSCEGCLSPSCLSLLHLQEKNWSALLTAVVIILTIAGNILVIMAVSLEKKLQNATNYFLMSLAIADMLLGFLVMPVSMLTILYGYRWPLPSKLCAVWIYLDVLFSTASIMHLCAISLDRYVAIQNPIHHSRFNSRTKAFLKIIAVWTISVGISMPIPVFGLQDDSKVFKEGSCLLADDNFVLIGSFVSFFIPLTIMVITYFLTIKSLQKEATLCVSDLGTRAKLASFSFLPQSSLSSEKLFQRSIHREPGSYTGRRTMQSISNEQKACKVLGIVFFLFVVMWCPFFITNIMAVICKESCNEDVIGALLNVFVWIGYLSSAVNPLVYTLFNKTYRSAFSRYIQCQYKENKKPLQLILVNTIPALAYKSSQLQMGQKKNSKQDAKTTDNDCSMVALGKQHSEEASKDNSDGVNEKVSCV

Regarding `N[C@@H](CS)C(=O)O`, the Potency result in test [1], in test [2], in [3], in test [4], in test [5] and in test [6] was “inactive” each time. The Potency result in test [7], in [8], in test [9], in test [10], in [11] and in test [12] was “inactive” in each case. In addition, the Potency entry in test [13], in test [14], in test [15], in test [16] and in test [17] was “inactive” each time.
With `Clc1ccc2nsnc2c1NC1=NCCN1`, the Potency result in [1], in test [2], in test [3], in test [4], in test [5] and in [6] was “inactive” in each case. In addition, the Potency entry in [8], in test [18], in [9], in [10], in test [11] and in [12] was “inactive” throughout. The Potency entry in [13], in test [14], in [19], in test [15], in test [20] and in test [16] was “inactive” throughout.
Take `C=CC(=O)[O-].C=CC(=O)[O-].[Zn+2]`: the Potency entry in test [1], in test [2], in test [3], in test [4], in test [5] and in [6] was “inactive” each time. Further, the Potency result in test [8], in test [18], in test [9], in test [11], in test [13] and in test [14] was “inactive” throughout. For the same molecule, the Potency entry in test [19], in test [15], in [20], in test [16] and in test [17] was “inactive” each time.
As for `CC[C@H]1O[C@]2(CC[C@@H]1C)C[C@@H]1C[C@@H](C/C=C(\C)C[C@@H](C)/C=C/C=C3\CO[C@@H]4[C@H](O)C(C)=C[C@@H](C(=O)O1)[C@]34O)O2`, in test [1], the Potency was 15.2 µM (active). Moreover, the Potency result in test [2], in test [3], in test [4], in test [5], in test [6] and in test [7] was “inactive” throughout. Also, the Potency result in test [18], in [10], in test [11], in test [12], in test [13] and in test [15] was “inactive” each time. Also, the Potency result in test [16] was “inactive”.
As for `O=C(O)CN1C(=O)c2cccc3cccc(c23)C1=O`, the Potency result in test [1], in test [2], in [3], in test [4], in test [5] and in test [6] was “inactive” throughout. For the same molecule, the Potency entry in [7], in test [8], in [9], in test [10], in [11] and in test [12] was “inactive” throughout. Besides, the Potency entry in [13], in test [14], in test [19], in test [15], in test [16] and in [17] was “inactive” in each case.
In the case of `Oc1ccc2c(c1)-c1ccccc1C2`, the Potency entry in [1], in test [2], in test [3], in [4], in test [5] and in [6] was “inactive” each time. In addition, the Potency entry in [7], in [8], in test [9], in test [10], in [11] and in test [12] was “inactive” each time. Further, the Potency result in test [13], in [14], in test [15], in [16] and in test [17] was “inactive” throughout.
Consider `CC(=O)/C(C)=C/C1C(C)=CCCC1(C)C` (stereo unspecified), for which the Potency entry in test [1], in test [2], in test [3], in test [4], in test [5] and in test [6] was “inactive” throughout. Besides, the Potency entry in [8], in test [18], in [9], in test [11], in test [12] and in test [14] was “inactive” throughout. For the same molecule, the Potency entry in test [19], in test [15] and in [16] was “inactive” throughout.

(Values after PubChem BioAssay (Tox21).)
